Records with an inconclusive call do not appear. Active and inactive are the calls of the source. Calls come from the whole dose curve; as a rule, active = well fitted inhibition curve with a large enough effect in the signal ratio in the repeat runs (not every such curve was filed as active); inconclusive = weak or mixed curves, or effect the other way; inactive = no such curve, though single readings can be large or run the other way; the % refers to the signal ratio.
Each compound was assayed against Vitamin D3 receptor (Homo sapiens) (UniProt P11473) (assay: qHTS assay to identify small molecule antagonists of the vitamin D receptor (VDR) signaling pathway (AID 743223)). Conditions: VDR-UAS-bla HEK293T, beta-lactamase FRET ratio, 16 h; series mostly up to 61 µM; activity change, negative = inhibition: at the top concentration.
Sequence of Vitamin D3 receptor (Homo sapiens) (P11473 whole entry, looked up): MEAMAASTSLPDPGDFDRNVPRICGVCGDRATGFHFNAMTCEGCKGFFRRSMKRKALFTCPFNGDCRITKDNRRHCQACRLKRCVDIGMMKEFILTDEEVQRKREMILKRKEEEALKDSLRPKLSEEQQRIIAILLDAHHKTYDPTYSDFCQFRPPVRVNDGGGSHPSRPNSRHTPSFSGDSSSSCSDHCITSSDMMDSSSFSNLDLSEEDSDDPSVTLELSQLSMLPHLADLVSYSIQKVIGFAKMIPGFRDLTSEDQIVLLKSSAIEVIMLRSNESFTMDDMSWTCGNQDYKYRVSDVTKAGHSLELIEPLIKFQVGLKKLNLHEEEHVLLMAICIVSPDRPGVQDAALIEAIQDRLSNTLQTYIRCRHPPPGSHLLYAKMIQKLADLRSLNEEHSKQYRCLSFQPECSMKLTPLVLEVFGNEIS
Excerpt: U.S. Tox21 Program National Center for Advancing Translational Sciences [NCATS] NIH Chemical Genomics Center [NCGC] U.S. Environmental Protection Agency [EPA] National Institutes of Environmental Health Sciences [NIEHS] National Toxicology Program [NTP] U.S. Food and Drug Administration [FDA] Tox21 Assay Overview: The vitamin D receptor (VDR), a member of nuclear hormone receptor superfamily, plays a critical role in calcium homeostasis and bone metabolism. It is also involved in cell differentiation and growth, and thrombogenicity.
Tox21 Assay Protocol Summary: VDR-bla cells were dispensed at 2,000 cells/5 uL of assay medium per well into black wall/clear-bottom 1536-well plates using a Multidrop Combi (Thermo Fisher Scientific, Waltham, MA) dispenser. After the assay plates were incubated at a 37C and 5% CO2 for 4 h, 23 nL of compounds dissolved in DMSO, positive controls or DMSO only was transferred to the assay plate by a Pintool station (Kalypsys, San Diego, CA), followed by addition of 1 uL of 1alpha, 25-Dihydroxy Vitamin D3 (3 nM, final concentration in the wells) using a Bioraptr Flying Reagent Dispenser (FRD) workstation (Beckman Coulter, Indianapolis, IN). The plates were incubated at 37C and 5% CO2 for 16 h, and then 1 uL of LiveBLAzerTM B/G FRET substrate was added using a Bioraptr FRD. The plates were incubated at room temperature for 2 h and fluorescence intensity was measured by an Envision plate reader (PerkinElmer, Shelton, CT).
% is set by controls: 0 for no effect and ±100 for the full control effect.

Q: How did the “activity change, negative = inhibition” value turn out when `Cc1cc(C)c(S(=O)(=O)O)cc1N=Nc1cc(S(=O)(=O)O)c2ccccc2c1O` was run?
A: The value was -9.38% (inactive).

Q: For `ClC(Cl)(Cl)c1ccc(C(Cl)(Cl)Cl)cc1`, which “activity change, negative = inhibition” value is on record?
A: Its value is 6.18% (inactive).

Q: With `O=C(O)C1CCC(C(=O)O)CC1` (stereo not given) as the compound, how does the “activity change, negative = inhibition” value read?
A: Its value is 2.77% (inactive).

Q: Which “activity change, negative = inhibition” value does the source give for `CCCC(C)C` here?
A: The value was 2.71% [at 78.8 µM] (inactive).

Q: For `CCCCOC(=O)/C=C\C(=O)OCCCC`, which “activity change, negative = inhibition” value is on record?
A: Its value is -8.15% [at 78.8 µM] (inactive).

Q: `CCN(CC)C(C)CN1c2ccccc2Sc2ccccc21` (stereo not given) was tested. Which “activity change, negative = inhibition” value did it give?
A: Its value is 0.439% (inactive).

Q: Which “activity change, negative = inhibition” value does the source give for `Cc1ccccn1` here?
A: The value was -11.1% (inactive).

Q: With `CC(C(=O)O)c1ccc(-c2ccccc2)c(F)c1` (stereo not given) as the compound, how does the “activity change, negative = inhibition” value read?
A: Its value is -3.55% (inactive).

Q: With `CCCCCCCCCO` as the compound, how does the “activity change, negative = inhibition” value read?
A: Its value is -5.24% (inactive).

Q: Which “activity change, negative = inhibition” value does the source give for `O=CNc1ccccc1` here?
A: Its value is -17.2% [at 78.8 µM] (inactive).

Q: `CCCC(=O)OCC` was tested. Which “activity change, negative = inhibition” value did it give?
A: The value was -12% (inactive).

Q: How did the “activity change, negative = inhibition” value turn out when `c1ccc(-c2nc[nH]c2-c2ccccc2)cc1` was run?
A: The value was -13.6% (inactive).

Q: How did the “activity change, negative = inhibition” value turn out when `CC(C)(Oc1ccc(Cl)cc1)C(=O)OCCCOC(=O)C(C)(C)Oc1ccc(Cl)cc1` was run?
A: The value was -4.26% (inactive).

Q: With `CC(C)(C)c1cc(CO)cc(C(C)(C)C)c1O` as the compound, how does the “activity change, negative = inhibition” value read?
A: The value was -18.5% [at 78.8 µM] (inactive).

Q: With `Cc1cc(CC(=O)O)c(C)n1-c1ccc(Cl)cc1` as the compound, how does the “activity change, negative = inhibition” value read?
A: Its value is 1.58% (inactive).

Q: Which “activity change, negative = inhibition” value does the source give for `CN(C)CC/C=C1\c2ccccc2COc2ccccc21` here?
A: Its value is 3.69% (inactive).

Q: How did the “activity change, negative = inhibition” value turn out when `Nc1nc(CC(=O)O)cs1` was run?
A: Its value is -27.8% [at 78.8 µM] (inactive).

Q: With `CCCCCCc1ccc(N)cc1` as the compound, how does the “activity change, negative = inhibition” value read?
A: Its value is -4.16% (inactive).

Q: `O=C1c2cccc(O)c2C(=O)c2c(O)cc(CO)cc21` was tested. Which “activity change, negative = inhibition” value did it give?
A: Its value is -10.1% (inactive).

Q: Which “activity change, negative = inhibition” value does the source give for `COCCO` here?
A: The value was -18.8% (inactive).

Q: For `COc1ccc([C@@H]2Sc3ccccc3N(CCN(C)C)C(=O)[C@@H]2OC(C)=O)cc1`, which “activity change, negative = inhibition” value is on record?
A: The value was 0.0445% (inactive).

Q: For `COc1ccc2[nH]c(S(=O)Cc3ncc(C)c(OC)c3C)nc2n1` (stereo not given), which “activity change, negative = inhibition” value is on record?
A: The value was 0.324% (inactive).

Q: With `Nc1cnn([C@@H]2O[C@H](CO)[C@@H](O)[C@H]2O)c(=O)n1` as the compound, how does the “activity change, negative = inhibition” value read?
A: Its value is -29.2% (inactive).

Q: Which “activity change, negative = inhibition” value does the source give for `CC(C(=O)O)c1ccc(C(=O)c2ccccc2)s1` (stereo not given) here?
A: Its value is -1.41% (inactive).

Q: How did the “activity change, negative = inhibition” value turn out when `Cn1c(N)nc2nc[nH]c2c1=O` was run?
A: The value was -1.01% (inactive).

Q: For `Cc1ccc2c(ccc3ccccc32)c1`, which “activity change, negative = inhibition” value is on record?
A: Its value is -8.72% [at 78.8 µM] (inactive).

Q: Which “activity change, negative = inhibition” value does the source give for `C=CC(=O)OCCOC(=O)CCC(=O)O` here?
A: Its value is 8.97% (inactive).

Q: `CCN(CC)C(C)=O` was tested. Which “activity change, negative = inhibition” value did it give?
A: The value was 11.9% [at 78.8 µM] (inactive).

Q: With `CC(C)(C)c1ccc(OCC2CO2)cc1` (stereo not given) as the compound, how does the “activity change, negative = inhibition” value read?
A: Its value is -22% [at 78.8 µM] (inactive).

Q: Which “activity change, negative = inhibition” value does the source give for `CCCCCCCCCCCCCCCCCBr` here?
A: The value was 3.35% [at 28.5 µM] (inactive).

Q: Which “activity change, negative = inhibition” value does the source give for `CCCCOc1cc(C(=O)OCCN(CC)CC)ccc1N` here?
A: Its value is -0.534% (inactive).

Q: For `CC[C@H](C)[C@@H](C(=O)O)n1sc2ccccc2c1=O`, which “activity change, negative = inhibition” value is on record?
A: The value was 20.3% (inactive).

Q: Which “activity change, negative = inhibition” value does the source give for `C1CCC2OC2C1` (stereo not given) here?
A: The value was 18.8% [at 78.8 µM] (inactive).

Q: For `CNCC[C@@H](Oc1ccccc1C)c1ccccc1`, which “activity change, negative = inhibition” value is on record?
A: The value was -6.99% (inactive).

Q: How did the “activity change, negative = inhibition” value turn out when `O=C=NC1CCC(CC2CCC(N=C=O)CC2)CC1` (stereo not given) was run?
A: Its value is 1.81% (inactive).

Q: Which “activity change, negative = inhibition” value does the source give for `CC[C@@H]1C[C@H](N(Cc2cc(C(F)(F)F)cc(C(F)(F)F)c2)C(C)=O)c2cc(C(F)(F)F)ccc2N1C(=O)OC(C)C` here?
A: Its value is -1.96% (inactive).

Q: For `CC(C)(C)c1cc(CCC(=O)OCC(COC(=O)CCc2cc(C(C)(C)C)c(O)c(C(C)(C)C)c2)(COC(=O)CCc2cc(C(C)(C)C)c(O)c(C(C)(C)C)c2)COC(=O)CCc2cc(C(C)(C)C)c(O)c(C(C)(C)C)c2)cc(C(C)(C)C)c1O`, which “activity change, negative = inhibition” value is on record?
A: Its value is -15.3% [at 28.5 µM] (inactive).

Q: With `CCCCc1cc2ccccc2c(OCCN(C)C)n1` as the compound, how does the “activity change, negative = inhibition” value read?
A: The value was -12.3% (inactive).

Q: For `C[Si](C)O[Si](C)(C)O[Si](C)(C)O[Si](C)C`, which “activity change, negative = inhibition” value is on record?
A: Its value is 13.4% (inactive).

Q: Which “activity change, negative = inhibition” value does the source give for `O=C(O)COC(=O)Cc1ccccc1Nc1c(Cl)cccc1Cl` here?
A: The value was 4.45% (inactive).
